The campaign covered roughly 310,000 compounds. About 14,000 (4.5%) showed an effect of 50% or more. The effect is printed as a negative number. The sample holds strong results, similar compounds and a random draw of the others, so the mix is not that of the screen.
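Also: peak tail current of the secondary pulse compared with the same well before compound.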

This test deals with human ether-à-go-go-related gene (hERG) potassium channel (human, UniProt Q12809). The test is described as follows: primary screen, population patch clamp on CHO cells stably expressing hERG; higher = less effect of the substance.
Chain of human ether-à-go-go-related gene (hERG) potassium channel (Q12809 whole entry, looked up): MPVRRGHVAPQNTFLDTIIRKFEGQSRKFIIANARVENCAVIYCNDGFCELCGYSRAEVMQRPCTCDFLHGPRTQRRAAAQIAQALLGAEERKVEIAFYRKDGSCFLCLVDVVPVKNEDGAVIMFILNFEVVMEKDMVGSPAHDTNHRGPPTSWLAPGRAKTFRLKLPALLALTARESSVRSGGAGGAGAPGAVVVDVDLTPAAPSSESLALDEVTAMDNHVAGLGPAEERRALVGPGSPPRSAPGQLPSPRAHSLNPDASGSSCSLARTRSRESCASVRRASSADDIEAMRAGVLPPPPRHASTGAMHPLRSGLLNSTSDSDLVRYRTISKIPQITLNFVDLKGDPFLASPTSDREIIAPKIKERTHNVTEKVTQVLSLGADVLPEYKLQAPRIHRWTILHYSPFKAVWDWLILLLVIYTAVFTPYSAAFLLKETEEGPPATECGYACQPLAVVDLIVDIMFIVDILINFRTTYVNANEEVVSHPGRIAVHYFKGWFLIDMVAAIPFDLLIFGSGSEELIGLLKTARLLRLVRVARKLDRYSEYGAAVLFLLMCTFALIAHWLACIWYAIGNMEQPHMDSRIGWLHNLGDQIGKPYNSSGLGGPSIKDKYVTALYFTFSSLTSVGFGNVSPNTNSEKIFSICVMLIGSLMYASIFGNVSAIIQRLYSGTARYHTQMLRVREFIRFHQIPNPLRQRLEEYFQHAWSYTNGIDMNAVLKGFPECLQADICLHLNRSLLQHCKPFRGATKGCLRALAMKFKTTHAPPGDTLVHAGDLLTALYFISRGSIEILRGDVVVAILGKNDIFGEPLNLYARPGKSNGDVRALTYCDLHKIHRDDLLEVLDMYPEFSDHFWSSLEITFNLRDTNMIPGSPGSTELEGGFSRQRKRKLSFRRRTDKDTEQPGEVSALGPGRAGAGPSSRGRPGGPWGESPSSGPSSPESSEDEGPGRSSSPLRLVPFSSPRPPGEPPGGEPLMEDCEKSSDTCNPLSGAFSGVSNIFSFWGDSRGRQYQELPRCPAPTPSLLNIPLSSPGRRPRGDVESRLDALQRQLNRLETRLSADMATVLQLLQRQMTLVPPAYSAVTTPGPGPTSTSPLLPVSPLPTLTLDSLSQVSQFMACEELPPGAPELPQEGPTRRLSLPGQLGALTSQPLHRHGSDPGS
For the compound `CCCCCSc1cc(OC)c(CCNC)cc1OC.O=C(O)/C=C\C(=O)O`, the “hERG current change (%, negative = inhibition) at 10uM” value is -48.2%. To `Cc1cccc(NC(=O)CSCC(=O)N2CCN(c3cccc(C(F)(F)F)c3)CC2)c1` belongs -21.8%; to `COc1ccccc1CNC(=O)COC(=O)c1ccc(C)s1`, 3.82%. `COCc1nnc(NC(=O)c2ccc(S(=O)(=O)N(CC(C)C)CC(C)C)cc2)o1`: the “hERG current change (%, negative = inhibition) at 10uM” value was -7.19%. The same measure for `CCOc1cc(/C=N/NS(=O)(=O)c2ccccc2)ccc1OS(=O)(=O)c1ccc(C)cc1`: 2.1%; for `COc1cccc(CN2CCN(Cc3cc4ccccc4o3)CC2CCO)c1` (centres unmarked): -10.7%; for `CCOC(=O)c1c(NC(=O)CSc2nnnn2-c2ccccc2)sc2c1CC(C)(C)NC2(C)C`: -64.3%. To `OCCC1CN(Cc2cccc(F)c2F)CCN1CCc1ccccc1` (centres unmarked) belongs -55.3%. Consider `CC(=O)Nc1ccc(SC[C@H](Cc2ccccc2)N2CC[C@@H](C)CCC2=O)cc1`, for which the “hERG current change (%, negative = inhibition) at 10uM” value is -8.11%.

On to `O=C(CN1CC=C(c2ccccc2)CC1)Nc1cc(Cl)ccc1Cl`, for which the “hERG current change (%, negative = inhibition) at 10uM” value turned out to be -12.8%. Take `CCOc1cc(C(=S)N2CCOCC2)ccc1OS(=O)(=O)c1ccc(Br)cc1`: the “hERG current change (%, negative = inhibition) at 10uM” value worked out at -1.54%. To `Cc1ccc(-n2nc(C)c(Sc3ccccc3[N+](=O)[O-])c2N)cc1` belongs -17.2%; to `CN1CCN(C(=O)C2=C[C@H](c3ccc4c(c3)OCO4)C[C@H](OCCCCO)O2)CC1`, -8.06%.

Take `CCN(CC)CCn1c2ccccc2c2nc(C)sc21`: the “hERG current change (%, negative = inhibition) at 10uM” value is given as -30.6%. For `CC(=O)COc1ccc2c3c(c(=O)oc2c1C)CCCCC3`, the “hERG current change (%, negative = inhibition) at 10uM” value is given as -8.54%. For `CCOCCCn1c(SCC(=O)Nc2ccc(OC)cc2)nc2ccccc2c1=O`, the “hERG current change (%, negative = inhibition) at 10uM” value worked out at -11%.

In the case of `CC(C)CN(CC(C)C)C(=O)COc1ccccc1C(N)=O`, the “hERG current change (%, negative = inhibition) at 10uM” value was 7.55%. To `CC(CCc1ccccc1)NC(=O)CN1CCN(c2ccccc2)CC1` (centres unmarked) belongs -55.8%. The same measure for `O=c1c(-c2ccc(Cl)cc2)coc2c(CN3CCCCC3)c(O)ccc12`: -32.7%; for `O=c1[nH]nc(N/N=C/c2ccc(Cl)cc2Cl)c(=O)[nH]1`: -1.17%; for `Cc1sc2nc(CSc3ncn[nH]3)[nH]c(=O)c2c1C`: 33.7%. The same measure for `CCCN1Cc2cccc(C(=O)N3CCN(c4ccccc4)CC3)c2C1=O`: 6.02%; for `O=C(N/N=C/c1cn(CC(=O)N2CCOCC2)c2ccccc12)c1cccnc1`: 16.3%; for `COc1ccc([C@H]2CC(=O)C=C(c3ccc(CO)cc3)C2)cc1`: -4.98%.

As to `Cc1c(C)n(C)c2ccc(C(=O)NCCCN3CCN(c4ccccc4F)CC3)cc12`, the “hERG current change (%, negative = inhibition) at 10uM” value is -54.2%. `CC(C)(C)P(=O)(c1ccncc1)N1CCCC1` (centres unmarked): the “hERG current change (%, negative = inhibition) at 10uM” value was 2.14%. The same measure for `COc1ccc(OC)c(N2CC(O)(c3cccs3)[N+]3=C2SCCC3)c1.[Br-]` (centres unmarked): -50.5%. Consider `CCc1nn(C(C)C(=O)Nc2cccc(C)c2C)c(=O)c2cc3occc3n12` (centres unmarked), for which the “hERG current change (%, negative = inhibition) at 10uM” value is given as -0.753%. Consider `Cn1c(=O)[nH]c(=O)c2c1nc(N1CCCC1)n2CCCSc1nc2ccccc2o1`, for which the “hERG current change (%, negative = inhibition) at 10uM” value is on record as -25.4%. The same measure for `O=C(NCC1(c2ccccc2)CCOCC1)c1cccs1`: 13.9%; for `CC1CCCN(Cc2c(O)ccc3c(=O)c(-c4nc5ccccc5s4)c(N)oc23)C1` (centres unmarked): -0.886%. The same measure for `Cc1cc(NCCO)c2ccccc2n1.Cl`: 6.81%. To `CC(NCc1ccc(S(N)(=O)=O)cc1)C(=O)Nc1cc([N+](=O)[O-])ccc1Cl` (centres unmarked) belongs -45.8%; to `CCN(CC)S(=O)(=O)c1ccc(N2CCCC2)c(NC(=O)c2ccncc2)c1`, -22.6%. On to `COc1ccc(C(=O)c2c3ccc(C(F)(F)F)cc3[n+]([O-])n2CCC[NH3+])cc1.[Cl-]`, for which the “hERG current change (%, negative = inhibition) at 10uM” value is given as -73.3%. The same measure for `COc1ccc(OCC(=O)N2CCN(C(=O)c3ccc([N+](=O)[O-])cc3)CC2)cc1`: -67.2%. To `CC(=O)n1c(=O)c2ccccc2c(=O)n1-c1ccccc1` belongs 3.89%; to `COc1ccccc1/C=N\Nc1ccccc1[N+](=O)[O-]`, 21.7%.

For `CCc1nc2ccc(C(=O)NCCCN3CCN(c4ccccc4F)CC3)cc2nc1CC`, the “hERG current change (%, negative = inhibition) at 10uM” value was -49.8%. In the case of `Cc1sc2nc(-c3ccc(Br)cc3)oc(=O)c2c1C`, the “hERG current change (%, negative = inhibition) at 10uM” value was 13.3%. On to `CC(C)CCn1c(SCCN2CCOCC2)nc2c1c(=O)[nH]c(=O)n2C`, for which the “hERG current change (%, negative = inhibition) at 10uM” value is given as -17.7%.

Take `Cc1cc(C)c(/C=C(\C#N)S(=O)(=O)c2ccccc2)[nH]1`: the “hERG current change (%, negative = inhibition) at 10uM” value is reported as 11%. For `CCOC(=O)C1CCN(c2c(NCc3ccc(C(=O)N(C)Cc4ccccc4)cc3)c(=O)c2=O)CC1`, the “hERG current change (%, negative = inhibition) at 10uM” value is on record as -65.2%. For the compound `COc1ccc(C(=O)NCC(=O)N/N=C/c2cccc(OC(=O)c3ccco3)c2)cc1OC`, the “hERG current change (%, negative = inhibition) at 10uM” value was 21.6%. The same measure for `Br.CCCCn1c(=N)n(CC(=O)C(C)(C)C)c2ccccc21`: -55%; for `O=C(COC(=O)c1cccc2ccccc12)NCCCc1ccccc1`: 0.562%. Consider `Cc1ccccc1-n1nc(C)c2c(C(=O)NN)cc(-c3ccncc3)nc21`, for which the “hERG current change (%, negative = inhibition) at 10uM” value is on record as 38.5%. To `Cc1ccsc1C1NC(=O)c2ccccc2N1` (centres unmarked) belongs 5.58%; to `CCn1nc(C)c(/C=N/NC(=O)c2nc3nc(C)cc(C)n3n2)c1C`, 14.1%. For `Cc1ccccc1S(=O)(=O)Oc1ccccc1C(=O)Oc1ccccc1`, the “hERG current change (%, negative = inhibition) at 10uM” value worked out at -1.26%. The same measure for `CC1CCN(C(=O)c2ccc(-n3cnnn3)cc2)CC1`: -72.1%; for `COC(=O)c1ccccc1OCC(=O)N1CCN(c2ccc(F)cc2)CC1`: -44.9%. As to `OCCC1CN(Cc2cnc(-c3ccccc3)s2)CCN1C1CCCCC1` (centres unmarked), the “hERG current change (%, negative = inhibition) at 10uM” value is recorded as -51.4%. To `COc1cc2[nH]c(=S)n(Cc3ccccc3)c(=O)c2cc1OC` belongs 11.4%.

In the case of `CC(=O)Nc1ccc(NC(=O)C2CCCN(S(=O)(=O)c3ccc(-n4cnnn4)cc3)C2)cc1` (centres unmarked), the “hERG current change (%, negative = inhibition) at 10uM” value stood at 0.72%. To `CCOC(=O)C1CCCN(C2=NC(=O)/C(=C/c3ccc(OC)cc3)S2)C1` (centres unmarked) belongs -20.1%. To `CC(C)N1CCC(N2CCN(Cc3ccc4nonc4c3)CC2CCO)CC1` (centres unmarked) belongs -27.5%; to `CC(=O)Nc1ccc(CN2CCN(CC(C)C)C(CCO)C2)cc1` (centres unmarked), 2.2%; to `Cc1ccc(CN2C3=NCCN3c3ccccc32)cc1.Cl`, -68.3%. Regarding `CN(Cc1nc2ccccc2c(=O)[nH]1)C(=O)c1ccc(S(=O)(=O)N(C)C)cc1`, the “hERG current change (%, negative = inhibition) at 10uM” value stood at 4.04%. `C#Cc1ccc([C@@H]2C=C(C(=O)NC3CC3)O[C@H](OCC)[C@H]2CCCO)cc1`: the “hERG current change (%, negative = inhibition) at 10uM” value is -35.2%. Regarding `COC(=O)c1ccc(CNC(=O)COC(=O)C2CC3C=CC2C3)cc1` (centres unmarked), the “hERG current change (%, negative = inhibition) at 10uM” value worked out at 11.2%. As for `O=C(O)CNC(=O)/C(=C/c1cccc([N+](=O)[O-])c1)NC(=O)c1ccco1`, the “hERG current change (%, negative = inhibition) at 10uM” value is given as -1.47%. For the compound `CCCS(=O)(=O)N1CCCC(C(=O)NCCc2ccccc2)C1` (centres unmarked), the “hERG current change (%, negative = inhibition) at 10uM” value is listed as -1.02%. To `c1ccc(-c2nnc3sc(Cc4cccs4)nn23)cc1` belongs -30.8%. For `Cc1noc(C)c1COc1ccc(C(=O)OCC(=O)N2CC3(C)CC2CC(C)(C)C3)cc1` (centres unmarked), the “hERG current change (%, negative = inhibition) at 10uM” value is given as -6.44%. Turning to `C(=N\Nc1nc(N2CCCC2)nc(N2CCCC2)n1)/c1ccncc1`, the “hERG current change (%, negative = inhibition) at 10uM” value is listed as 2.85%. Regarding `Cc1csc(NC(=O)CCCNC(=O)c2ccc(Cl)cc2)n1`, the “hERG current change (%, negative = inhibition) at 10uM” value is given as -23.6%. To `COc1ccc(S(=O)(=O)N2CCCC2C(=O)Nc2ccc(C)cc2)cc1` (centres unmarked) belongs -15.3%; to `COc1cc2c(cc1OC)C(c1cccs1)N(C(=S)NC(C)C)CC2` (centres unmarked), -40%; to `CC1CCN(C(=O)CSc2nc3ccccc3c(=O)n2Cc2ccc3c(c2)OCO3)CC1`, -13.6%. The same measure for `Cc1nc(N2CCC(C(N)=O)CC2)c2nnn(Cc3ccccc3)c2n1`: 16.3%; for `COc1ccccc1/C=C\C=N\NC(=O)CCn1nnc2ccccc21`: -3.44%. To `c1ccc(C(c2ccccc2)c2noc(CN3CCN(C4CCCC4)CC3)n2)cc1` belongs -70.1%; to `CCN1CCc2c(OCC(=O)Nc3ccc4c(c3)OCCO4)cccc2C1=O`, 5.28%. Regarding `CCOC(=O)c1ccc(NC(=O)C2CCCN(S(=O)(=O)c3ccc(F)cc3)C2)cc1` (centres unmarked), the “hERG current change (%, negative = inhibition) at 10uM” value is given as -15.1%. With `C[C@]12CC[C@@H]3c4cc(O)c(O)cc4CC[C@H]3[C@@H]1CC[C@@H]2O`, the “hERG current change (%, negative = inhibition) at 10uM” value was 24.1%.

Turning to `CC(NCc1ccc([N+](=O)[O-])cc1)C1COc2ccccc2O1.O=C(O)C(=O)O` (centres unmarked), the “hERG current change (%, negative = inhibition) at 10uM” value was -66.2%.

On to `CC(C)CCCN1C(Nc2ccccc2)=NC[C@@H]1CC(C)C`, for which the “hERG current change (%, negative = inhibition) at 10uM” value is -60.1%. The same measure for `COC(=O)C1=C(c2ccc(F)cc2OCc2ccccc2)C[C@@H]2CC[C@H]1N2C(=O)NCc1ccccc1`: -1.03%.

Turning to `CC(=O)c1ccc(NS(=O)(=O)c2ccc3c(c2)CCC(=O)N3)cc1`, the “hERG current change (%, negative = inhibition) at 10uM” value is 8.49%. To `OCCC1CN(CC#Cc2ccccc2)CCN1C1CCCC1` (centres unmarked) belongs -46.2%; to `NC(=O)CSc1nc2scc(-c3ccc(Cl)cc3)c2c(=O)n1Cc1ccccc1`, 33.1%. Regarding `COc1ccc(C(=O)C[n+]2ccc3c(c2)nc(-c2ccccc2)n3C)cc1.[Br-]`, the “hERG current change (%, negative = inhibition) at 10uM” value is reported as -1.44%. The same measure for `Cc1nn(-c2ccccc2)c2nc(-c3ccncc3)cc(C(=O)NCc3ccco3)c12`: -66.6%; for `COc1ccccc1/C=C/C(=O)NC(=S)N(C)C1CCCCC1`: 1.35%. As for `OCCC1CN(Cc2ccc3nsnc3c2)CCN1CCc1ccccc1` (centres unmarked), the “hERG current change (%, negative = inhibition) at 10uM” value is -82.2%. To `CCC1CCCCN1CC(=O)c1c(C)[nH]c2ccccc12` (centres unmarked) belongs -27.4%; to `O[C@@H]1C2CCCC1[C@]1(O)CCCCC1C2` (some centres unmarked), 8.35%; to `CCN1/C(=C/C=C/C=C/C=C/c2sc3ccccc3[n+]2CC)Sc2ccccc21.[I-]`, -49.5%. Consider `CCOC(=O)C1(CCCc2ccccc2)CCN(C(=O)c2cc(C)nn2CC)CC1`, for which the “hERG current change (%, negative = inhibition) at 10uM” value was -57.8%.

Consider `CCN(c1ccccc1)S(=O)(=O)c1ccc(Oc2ccc(-n3ccnc3)cc2)nc1`, for which the “hERG current change (%, negative = inhibition) at 10uM” value is on record as -77.4%. `O=S(=O)(c1ccc(NC(=S)N2CCN(c3ccc(O)cc3)CC2)cc1)N1CCOCC1`: the “hERG current change (%, negative = inhibition) at 10uM” value turned out to be 2.83%. As to `COc1ccc(CC(=O)Nc2cccc(-c3ccc4nnc(C)n4n3)c2)cc1`, the “hERG current change (%, negative = inhibition) at 10uM” value is given as -54.1%. On to `O=C(CN1CCN(Cc2ccccc2)CC1)Nc1cccc(C(F)(F)F)c1`, for which the “hERG current change (%, negative = inhibition) at 10uM” value is given as -71.6%.

Take `CS(=O)(=O)c1cccc(NC(=O)C2CCCN2S(=O)(=O)c2ccc(F)cc2)c1` (centres unmarked): the “hERG current change (%, negative = inhibition) at 10uM” value is 7.77%.

With `CCCNC(=O)c1cc2cc([N+](=O)[O-])ccc2s1`, the “hERG current change (%, negative = inhibition) at 10uM” value is recorded as -9.82%. For the compound `CC1CCN(CCOCCSc2ccc(Cl)cc2)CC1.O=C(O)C(=O)O`, the “hERG current change (%, negative = inhibition) at 10uM” value is recorded as -72.1%.

These data come from PMC4336329 (PLoS ONE, 2015).
